target: SLC9A10; assay: pooled miR-30 sensor sort-seq; sequence = guide strand; settings: shRNA

First: TTTTTCGTAACAGACAATCTTC
Second: TTGAAATGTGCAACAAACCGAT
The sensor-assay potency score (higher = more potent) of the first is lower: -0.245 for the first, 0.415 for the second.

First: TTAAGCAGTTTATCTCTCCTAT
Second: TATCGGAAAATCTTTCTCCTTT
The sensor-assay potency score (higher = more potent) of the first is lower: -0.373 for the first, -0.118 for the second.

First: TAGTCTGTGTCAATTATCGGAA
Second: TACAGTTGAACTTTGTCCCCAG
The sensor-assay potency score (higher = more potent) of the first is lower: -0.585 for the first, 0.193 for the second.

Compared with TTTATGTTTAGGAACAAACTTT, TTCGTAACAGACAATCTTCTAC is higher in sensor-assay potency score (higher = more potent): -0.563 for the first, 0.0134 for the second.

target: SLC9A5; assay: as above; settings: shRNA

Going from TTGAACTGGATGCACCAGTGGG to AAGTTGTCAAAGAACAGCCTGC, the sensor-assay potency score (higher = more potent) rises from -0.899 to -0.191.

Compared with TTCTGCTGGAAGACCTCCTTGT, TAGAGCGTGGATCAGAAGGTAG is lower in sensor-assay potency score (higher = more potent): 0.342 for the first, -0.999 for the second.

Compared with TACAAGTCCAGCCTGCTGCAAG, TTACTTTCCGAGACAGGTGAAA is lower in sensor-assay potency score (higher = more potent): -0.602 for the first, -0.787 for the second.

Going from AAGGTCTAGACTTAGACCCAGA to TATCACAGCAGCTGTGTCCTGA, the sensor-assay potency score (higher = more potent) rises from -1.07 to 0.318.

First: TTGTCAAAGAACAGCCTGCTAG
Second: TTAAGCAACAGGCCTGAACTGA
The sensor-assay potency score (higher = more potent) of the first is higher: -0.67 for the first, -1.07 for the second.

Compared with TCTGTCTCTGAACTGTCGCTCT, TTCTCTGTCTCTGAACTGTCGC is lower in sensor-assay potency score (higher = more potent): 0.00832 for the first, -0.349 for the second.

target: SLC9A7; assay: as above; settings: shRNA

Going from TTTATCTGAGAGCTGTCCCATA to TAATGAAGCATGAAACAGCAGT, the sensor-assay potency score (higher = more potent) falls from -0.106 to -0.713.

Going from TACAACACCTGTAAATCCGCAG to TTGAAAGCTGTCGTTGTTGGGT, the sensor-assay potency score (higher = more potent) rises from -0.278 to -0.0314.

Going from TTGGTTATCGTACACCTGGGGA to TTTGGTAAACTTAGTCACGTTG, the sensor-assay potency score (higher = more potent) rises from -0.959 to -0.343.

Going from TCTTCTTTAAGCTGTATCCAGC to TAAGACTTGAAAGCTGTCGTTG, the sensor-assay potency score (higher = more potent) rises from -0.509 to 0.00174.

First: TCGACTTCTTGATTCCACCGAC
Second: TATTCGAAGAACTTTCCGCTGA
The sensor-assay potency score (higher = more potent) of the first is lower: 0.212 for the first, 0.32 for the second.

Compared with TTAAGCTGTATCCAGCATGAAA, TTCATTCTGGTCCTCTTCGGAG is higher in sensor-assay potency score (higher = more potent): -1.54 for the first, -1.15 for the second.

target: SLCO4C1; assay: as above; settings: shRNA

First: TTGAATAATATTATCACAGAAT
Second: TATATGATTCAGATACACCAGC
The sensor-assay potency score (higher = more potent) of the first is lower: -0.992 for the first, -0.633 for the second.

Compared with TTGAACTTCAATACTTTTCCTA, TTTGTAAATATGATTGTCCATA is lower in sensor-assay potency score (higher = more potent): 0.743 for the first, -1.19 for the second.

Compared with TAATATTCAAGTATGCTGCTTC, TTATTTAAAAAGTATCACCTTA is lower in sensor-assay potency score (higher = more potent): 0.868 for the first, 0.0246 for the second.

Compared with TTGTCTGTGATTAACACACCTT, TAGACTAATATATTTGTTCAGT is lower in sensor-assay potency score (higher = more potent): -0.412 for the first, -0.742 for the second.

From the OligoGym collection
